Measurements: PubChem BioAssay (NCATS)
Records with an inconclusive call do not appear. The source made the active and inactive calls. The call rests on the fitted dose curve; in most records, active means well fitted curve in the direction sought with a large enough effect; inconclusive means small, poorly fitted or top-dose-only effect, or another doubt; inactive means no such curve, though single readings can be large; an effect the other way counts as inactive or inconclusive.

Experiments:
[1] = Quantitative High-Throughput drug screen in 47 multiple myeloma cell lines against the NCATS MIPE library collection: KMS20_JCRB cell viability assay (AID 1918973); further: potency means the concentration at half of the fitted maximal effect; nearly all actives have a fitted effect of over 45% in size
Outline: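 Relative luminescence from CellTiter-Glo served as the viability signal, referenced to DMSO-treated (100%) and cell-free medium (0%) controls. Treatment lasted 48 hours at 37C with 500 cells per well.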

[2] = Quantitative High-Throughput drug screen in 47 multiple myeloma cell lines against the NCATS MIPE library collection: MOLP8_DSMZ cell viability assay (AID 1918977); further: nearly all actives have a fitted effect of over 45% in size; further: potency means the concentration at half of the fitted maximal effect
Outline: (§1)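 500 cells/well; MIPE 4.0 drugs pin-transferred; 48 h, 37C, 5% CO2. CellTiter-Glo, 5 min RT, luminescence. Controls: DMSO 100%, media 0%.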

[3] = Quantitative High-Throughput drug screen in 47 multiple myeloma cell lines against the NCATS MIPE library collection: NCIH929_DSMZ cell viability assay (AID 1918978); further: nearly all actives have a fitted effect of over 35% in size; further: potency means the concentration at half of the fitted maximal effect
Outline: as §1

[4] = Quantitative High-Throughput drug screen in 47 multiple myeloma cell lines against the NCATS MIPE library collection: MM1S_ATCC cell viability assay (AID 1918980); further: nearly all actives have a fitted effect of over 45% in size; further: potency means the concentration at half of the fitted maximal effect
Outline: as §1

[5] = Quantitative High-Throughput drug screen in 47 multiple myeloma cell lines against the NCATS MIPE library collection: MM1R_ATCC cell viability assay (AID 1918981); further: nearly all actives have a fitted effect of over 35% in size; further: potency means the concentration at half of the fitted maximal effect
Outline: as §1

[6] = Quantitative High-Throughput drug screen in 47 multiple myeloma cell lines against the NCATS MIPE library collection: KMS28PE_JCRB cell viability assay (AID 1918983); further: nearly all actives have a fitted effect of over 35% in size; further: potency means the concentration at half of the fitted maximal effect
Outline: as §1

[7] = Quantitative High-Throughput drug screen in 47 multiple myeloma cell lines against the NCATS MIPE library collection: OCIMY7_PLB cell viability assay (AID 1918987); further: potency means the concentration at half of the fitted maximal effect; nearly all actives have a fitted effect of over 65% in size
Outline: as §1

[8] = Quantitative High-Throughput drug screen in 47 multiple myeloma cell lines against the NCATS MIPE library collection: OPM1_PLB cell viability assay (AID 1918989); further: nearly all actives have a fitted effect of over 40% in size; further: potency means the concentration at half of the fitted maximal effect
Outline: as §1

[9] = Quantitative High-Throughput drug screen in 47 multiple myeloma cell lines against the NCATS MIPE library collection: SKMM1_PLB cell viability assay (AID 1919863); settings: SKMM1 myeloma viability, CellTiter-Glo ATP, 48 h; viability: hits give low values; further: nearly all actives have a fitted effect of over 35% in size; further: potency means the concentration at half of the fitted maximal effect; on viability: series mostly up to about 46 µM
Outline: as §1

[10] = Quantitative High-Throughput drug screen in 47 multiple myeloma cell lines against the NCATS MIPE library collection: U266_ATCC cell viability assay (AID 1919864); further: nearly all actives have a fitted effect of over 35% in size; further: potency means the concentration at half of the fitted maximal effect
Outline: as §1

[11] = Quantitative High-Throughput drug screen in 47 multiple myeloma cell lines against the NCATS MIPE library collection: XG6_PLB cell viability assay (AID 1919865); further: nearly all actives have a fitted effect of over 40% in size; further: potency means the concentration at half of the fitted maximal effect
Outline: as §1

[12] = Quantitative High-Throughput drug screen in 47 multiple myeloma cell lines against the NCATS MIPE library collection: XG1_PLB cell viability assay (AID 1919866); further: nearly all actives have a fitted effect of over 35% in size; further: potency means the concentration at half of the fitted maximal effect
Outline: as §1

[13] = Quantitative High-Throughput drug screen in 47 multiple myeloma cell lines against the NCATS MIPE library collection: OCIMY1_PLB cell viability assay (AID 1918979); further: nearly all actives have a fitted effect of over 35% in size; further: potency means the concentration at half of the fitted maximal effect;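 on viability: series mostly up to about 46 µM; 100% = DMSO-only wells and 0% = cell-free media-only wells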
Outline: as §1

[14] = Quantitative High-Throughput drug screen in 47 multiple myeloma cell lines against the NCATS MIPE library collection: L363_DSMZ cell viability assay (AID 1918984); further: nearly all actives have a fitted effect of over 40% in size
Outline: as §1

[15] = Quantitative High-Throughput drug screen in 47 multiple myeloma cell lines against the NCATS MIPE library collection: KMS34_JCRB cell viability assay (AID 1918985); further: nearly all actives have a fitted effect of over 40% in size; further: potency means the concentration at half of the fitted maximal effect
Outline: as §1

[16] = Quantitative High-Throughput drug screen in 47 multiple myeloma cell lines against the NCATS MIPE library collection: OCIMY5_PLB cell viability assay (AID 1918988); further: nearly all actives have a fitted effect of over 65% in size; further: potency means the concentration at half of the fitted maximal effect
Outline: as §1

[17] = Quantitative High-Throughput drug screen in 47 multiple myeloma cell lines against the NCATS MIPE library collection: KMS26_JCRB cell viability assay (AID 1918975); further: nearly all actives have a fitted effect of over 45% in size; further: potency means the concentration at half of the fitted maximal effect
Outline: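 qHTS of the MIPE 4.0 collection: 500 myeloma cells/well, 48 h drug exposure at 37C in 5% CO2, then CellTiter-Glo for 5 min at room temperature before luminescence reading.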

[18] = Quantitative High-Throughput drug screen in 47 multiple myeloma cell lines against the NCATS MIPE library collection: LP1_DSMZ cell viability assay (AID 1918982); further: nearly all actives have a fitted effect of over 35% in size
Outline: as §1

[19] = Quantitative High-Throughput drug screen in 47 multiple myeloma cell lines against the NCATS MIPE library collection: MMM1_PLB cell viability assay (AID 1918976)
Outline: as §1

COc1cc2nc(N3CCN(C(=O)c4ccco4)CC3)nc(N)c2cc1OC
active: Potency [1] 8.33 µM | Potency [2] 20.9 µM | Potency [3] 8.33 µM | Potency [4] 20.9 µM | Potency [5] 26.4 µM | Potency [6] 26.4 µM | Potency [7] 10.5 µM | Potency [8] 8.33 µM | Potency [9] 23.5 µM | Potency [10] 18.7 µM | Potency [11] 7.43 µM | Potency [12] 8.33 µM

Clc1ccc2c(c1)C(N1CCNCC1)=Nc1ccccc1O2
active: Potency [1] 20.9 µM | Potency [3] 20.9 µM | Potency [4] 7.43 µM | Potency [6] 18.7 µM | Potency [15] 18.7 µM | Potency [16] 20.9 µM | Potency [8] 20.9 µM
inactive: Potency [2] | Potency [13] | Potency [14] | Potency [11] | Potency [12]

NCCc1cnc[nH]1
inactive: Potency [17] | Potency [3] | Potency [13] | Potency [6] | Potency [16] | Potency [8] | Potency [10] | Potency [12]
active: Potency [5] 1.87 µM

NC(CO)C(=O)NNCc1ccc(O)c(O)c1O (configuration not stated)
inactive: Potency [3] | Potency [8] | Potency [11] | Potency [12]
active: Potency [17] 33.2 µM | Potency [2] 10.5 µM | Potency [13] 26.4 µM | Potency [15] 26.4 µM | Potency [9] 11.8 µM

Cc1cn([C@H]2C[C@H](N=[N+]=[N-])[C@@H](CO)O2)c(=O)[nH]c1=O
active: Potency [3] 23.5 µM | Potency [4] 3.32 µM | Potency [8] 29.6 µM | Potency [10] 16.6 µM | Potency [12] 16.6 µM
inactive: Potency [2] | Potency [5] | Potency [15] | viability [9] 139%

Clc1ccccc1C(c1ccccc1)(c1ccccc1)n1ccnc1
active: Potency [11] 5.9 µM
inactive: Potency [13] | Potency [10]

NC12CC3CC(CC(C3)C1)C2
active: Potency [3] 16.6 µM | Potency [4] 1.18 µM | Potency [16] 0.0026 µM | Potency [10] 26.4 µM | Potency [11] 2.96 µM
inactive: Potency [6] | viability [9] 134%

COC(=O)Nc1nc2ccc(C(=O)c3cccs3)cc2[nH]1
active: Potency [17] 0.296 µM | Potency [3] 0.296 µM | Potency [4] 0.0743 µM | Potency [6] 0.0059 µM | Potency [15] 0.0026 µM | Potency [16] 0.0021 µM | Potency [8] 0.0132 µM | Potency [9] 0.0017 µM

CC(C)(Oc1ccc(C2CC2(Cl)Cl)cc1)C(=O)O (configuration not stated)
active: Potency [4] 9.59 µM
inactive: Potency [3] | Potency [13] | Potency [6] | Potency [8] | viability [9] 131% | Potency [10] | Potency [12]

CCOC(=O)c1ncn2c1CN(C)C(=O)c1cc(F)ccc1-2
active: Potency [4] 18.7 µM | Potency [16] 20.9 µM
inactive: Potency [3] | Potency [13] | Potency [6] | Potency [8] | Potency [11] | Potency [12]

Cn1c(=O)c2c(ncn2C)n(C)c1=O
inactive: Potency [3] | Potency [13] | Potency [4] | Potency [18] | Potency [6] | Potency [15] | Potency [10] | Potency [11] | Potency [12]

COc1ccccc1N1CCN(CC(O)COc2cccc3ccccc23)CC1 (configuration not stated)
inactive: Potency [2] | Potency [3] | Potency [13] | Potency [18] | Potency [15] | viability [9] 119% | Potency [10] | Potency [12]
active: Potency [6] 13.2 µM | Potency [8] 14.8 µM

COc1ccccc1OCCNCC(O)COc1cccc2[nH]c3ccccc3c12 (configuration not stated)
active: Potency [17] 23.5 µM | Potency [16] 18.7 µM | Potency [12] 18.7 µM
inactive: Potency [13]

CCOC(=O)Nc1ccc(NCc2ccc(F)cc2)nc1N
active: Potency [4] 23.5 µM | Potency [11] 14.8 µM
inactive: Potency [2] | Potency [13] | Potency [6] | Potency [8] | viability [9] 134% | Potency [10] | Potency [12]

CN(Cc1cnc2nc(N)nc(N)c2n1)c1ccc(C(=O)N[C@@H](CCC(=O)O)C(=O)O)cc1
active: Potency [19] 18.7 µM | Potency [2] 6.62 µM | Potency [3] 2.35 µM | Potency [13] 4.18 µM | Potency [4] 0.0187 µM | Potency [6] 16.6 µM | Potency [15] 0.0935 µM | Potency [9] 5.9 µM | Potency [10] 0.148 µM | Potency [11] 0.0469 µM | Potency [12] 0.0372 µM

CC1(CN2CCC(n3c(=O)[nH]c4ccccc43)CC2)OCc2ccccc2-n2cccc21 (configuration not stated)
inactive: Potency [13]
active: Potency [17] 5.9 µM | Potency [4] 7.43 µM | Potency [5] 2.64 µM | Potency [6] 14.8 µM | Potency [8] 8.33 µM | Potency [10] 5.9 µM | Potency [11] 4.18 µM | Potency [12] 4.18 µM

Cc1ccc(-c2cc(C(F)(F)F)nn2-c2ccc(S(N)(=O)=O)cc2)cc1
inactive: Potency [13]
active: Potency [4] 20.9 µM | Potency [15] 1.32 µM | Potency [16] 20.9 µM

Fc1ccc([C@@H]2CCNC[C@H]2COc2ccc3c(c2)OCO3)cc1
active: Potency [5] 18.7 µM | Potency [6] 20.9 µM
inactive: Potency [17] | Potency [12]

O=c1c(-c2ccc(O)cc2)coc2cc(O)cc(O)c12
inactive: Potency [13] | Potency [8]
